Screening data as filed in PubChem BioAssay.
This is a sample that favours compounds with a hit; in the whole collection about 3.1% have one here.
C2C12 statin – suppressors of simvastatin-induced myotoxicity in C2C12 myotubes; actives 0.78% (n = 330,000); ATP luminescence, 48 h; scaled: DMSO 0, geranylgeraniol control 100; rescue of ATP level, % at 7.49 µM;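 active = mean ATP rescue above about 67%, or every replicate alone reaching that limit, limit read from the data, passing the limit was not always enough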;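 note: myotubes were challenged with 10 µM simvastatin during compound exposure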
HIV Env fusion – inhibitors of HIV Env-mediated cell fusion | HeLa-JRFL Env/CEM21 cell fusion, luciferase | actives 1.1% (n = 360,000) | AID 651610 | inhibition, % at 12.3 µM;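 active = mean replicate inhibition score of at least 50 and every replicate individually at or above 50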;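 note: 0% = plate neutral controls and 100% = maraviroc near 300 nM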
PAX8 reporter – lowers PAX8-driven luciferase in RMG-I cells; RMG-I TPO-luciferase reporter, SteadyGlo, 24 h; inhibition, % at 12.6 µM; actives 1.2% (n = 360,000); AID 652154;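 active = mean replicate inhibition at least 60% with every replicate also reaching 60%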;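 note: luciferase light reporting Pax8 driven TPO promoter activity; plate controls were median of neutral control wells for no effect and mitoxantrone controls for full effect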
INS-1E GSIS act – primary screen for activators of insulin secretion dependent on glucose, INS-1E cells, GLuc reporter luminescence; actives 0.61% (n = 370,000); INS-1E GLuc reporter insulin secretion, 2-3 h; AID 743287; activation, % at 16.6 µM;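 active = lowest replicate activation of at least 40%, so every replicate reaches that level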;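 note: 0% = median of neutral control wells and 100% = median of IBMX positive control wells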
EWS-Fli inh – EWS/Fli transcriptional activity inhibition | inhibition, % at 12.6 µM | actives 0.67% (n = 350,000) | A673 NR0B1-luciferase reporter, viability-normalised;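 active = mean inhibition of at least 50% after viability correction, with every replicate also passing that limit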;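 note: firefly luciferase signal divided by Alamar Blue viability fluorescence both relative to DMSO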
miR122 inh – inhibitors of miR-122 in Huh7 cells. Huh7 miR-122 Renilla luciferase sensor, 48 h; neutral wells = 0, positive control = 100. activation (reporter increase), % at 12.5 µM. actives 0.3% (n = 340,000). AID 602342;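 active = mean replicate activation score at least 90 and every replicate individually at or above 90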;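 note: higher luciferase means less miR-122 activity so hits act as miR-122 inhibitors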
* hit, by the source's call; ? = inconclusive; . = no result shown; ! = not active in a repeat; [ ] = remark or other dose.

SMILES	C2C12 statin	HIV Env fusion	PAX8 reporter	INS-1E GSIS act	EWS-Fli inh	miR122 inh
CCOC(=O)c1sc(NC(=O)c2ccco2)nc1-c1ccccc1	0.2	-12.6	8.9	5.1	-0.1	-2.0
CCOc1ccc(Nc2nc(N)nc(CCl)n2)cc1	.	-138.3	109.9*	.	48.4	.
CCCCn1c(C(C)NC(=O)c2cccs2)nc2ccccc21 (configuration not stated)	134.8*	3.7	-0.3	.	.	-3.1
CCNC(=O)C[C@H]1CC[C@@H]2[C@H](COc3ccc(NC(=O)Nc4cccc(OC)c4)cc3C(=O)N2C)O1	12.3	16.7[16.7 µM]	-19.0	8.4	-0.6	-23.3[16.7 µM]
N#C[C@@H]1[C@H](c2ccccc2)[C@@H](CO)N1S(=O)(=O)Cc1ccccc1	8.0	.	-9.5	10.6	-5.4	.
NCC[C@@H]1CC[C@@H](NS(=O)(=O)Cc2ccccc2)[C@H](CO)O1	2.4	-3.1[16.7 µM]	-5.6	-5.7	-0.5	-17.0[16.7 µM]
C[C@@H]1CN([C@@H](C)CO)C(=O)Cc2cc(NC(=O)CCC(F)(F)F)ccc2O[C@H]1CN(C)Cc1ccc(Cl)c(Cl)c1	40.9	29.8[16.7 µM]	.	-35.7	16.1	-26.0[16.7 µM]
O=C(COc1ccc2c3c(c(=O)oc2c1)CCC3)N1CCCC1	-5.9	-13.2	-28.2	17.0	-19.1	-8.8
O=C(C[C@@H]1C=C[C@@H](NC(=O)c2cccc(F)c2)[C@@H](CO)O1)Nc1nccs1	14.6	18.3[16.7 µM]	4.4	11.1	4.4	.
CO[C@@H]1CN(C)C(=O)c2ccc(NC(=O)Nc3cccc(F)c3)cc2OC[C@@H](C)N(C(=O)Nc2cccc(F)c2)C[C@H]1C	0.2	74.0*[16.7 µM]	.	-8.9	-12.1	-10.1[16.7 µM]
CCOC(=O)[C@@H]1[C@H]2COc3ccc(Br)cc3[C@@H]2N2C(=O)N(c3ccc(F)cc3)C(=O)[C@@]12C	3.1	99.9*	4.6	-12.9	8.4	-1.4
O=C(c1ccccc1F)N1CC(=O)N2[C@@H](CO)[C@@H](c3ccc(C#Cc4ccc(F)cc4)cc3)[C@@H]2C1	.	.	108.2*	-8.8	-3.6	.
CC(C)Sc1nc(SCC(=O)O)c2c3c(sc2n1)COC(C)(C)C3	.	-12.4	-55.3	55.1*	-18.3	-2.5
COC(=O)[C@@]1(CCS(=O)(=O)c2ccccc2)COC(c2ccc(OCCCO)cc2)=N1	.	8.4[16.7 µM]	10.4	.	79.8*	.
O=C(Cn1ncc2c1-c1ccccc1OC2)N1CCc2ccccc21	27.7	-113.5	20.5	-11.9	-3.5	.
COc1cc(SC)ccc1C(=O)Nc1ccc(Cl)cn1	-0.8	-277.4	-149.6	-1.7	83.6*	-0.2
CCOc1ccccc1N1CC(O)=C(c2nc3ccccc3s2)C1=N	-321.4	.	.	-1.8	35.9	100.5*
COc1ccc(S(=O)(=O)Nc2ccc3c(c2)CC(=O)N([C@H](C)CO)C[C@H](C)[C@H](CN(C)S(=O)(=O)c2cccs2)O3)cc1	-1.5	62.1*[16.7 µM]	-11.5	-11.9	7.5	13.7[16.7 µM]
C[C@H](CO)N1C[C@H](C)[C@H](CN(C)C(=O)NC2CCCCC2)OCCCC[C@H](C)Oc2ccc(NC(=O)Nc3ccc(F)cc3)cc2C1=O	.	-70.1[16.7 µM]	64.6*	1.6	-1.5	-0.9[16.7 µM]
O=C(C[C@@H]1CC[C@H](NC(=O)NC2CCCCC2)[C@@H](CO)O1)NCc1ccccc1	-1.3	4.8[16.7 µM]	-4.1	3.8	0.7	.
Cc1ccc2c(c1)N(C(C)C(=O)NCc1ccccn1)C(=O)CO2 (configuration not stated)	-1.3	-15.8	15.5	31.7	-1.2	-2.0
CN(C)c1ccc(Nc2nc(N)c3ccccc3n2)cc1	-143.7	9.9	78.4*	19.4	76.7*	.
CN1CCN(C2=Cc3ccccc3Sc3cc(F)ccc32)CC1	110.3*	-0.3	27.9	.	.	-1.6
Cc1ccc(S(=O)(=O)N2C[C@H]3[C@H]4C(=O)N(C5CCCCC5)C(=O)[C@H]4CC(=O)[C@H]3[C@@H]2c2cccc3ccccc23)cc1	-1.9	34.9	-3.6	6.7	-8.2	2.1
C[C@@H]1CN([C@H](C)CO)C(=O)c2cc(NC(=O)Cc3ccccc3)ccc2O[C@@H](C)CCCCO[C@@H]1CN(C)Cc1ccc(C(F)(F)F)cc1	?	65.1*[16.7 µM]	87.2*	-11.4	-3.5	-22.4[16.7 µM]
SMILES	C2C12 statin	HIV Env fusion	PAX8 reporter	INS-1E GSIS act	EWS-Fli inh	miR122 inh
COc1ccc(S(=O)(=O)N(C)C[C@@H]2Oc3ccc(NC(=O)Cn4cnnn4)cc3CC(=O)N([C@@H](C)CO)C[C@H]2C)cc1	-5.7	-10.1[16.7 µM]	.	8.6	-1.0	-3.9[16.7 µM]
COc1ccc2c3c([nH]c2c1)[C@H](CO)N(C(=O)Nc1ccc(F)cc1)CC31CCN(S(=O)(=O)c2cn(C)cn2)CC1	.	.	13.1	2.6	3.0	.
NS(=O)(=O)c1ccc(CCNC(=O)CN2CCN(c3ccc(F)cc3)CC2)cc1	.	64.1*	16.0	-4.3	.	-4.0
CCOC(=O)[C@H]1[C@H]2COc3ccc(Br)cc3[C@@H]2N2C(=O)N(c3ccc(F)cc3)C(=O)[C@@]12C	18.1	13.3	12.1	-9.7	2.7	0.9
O=C(NC1CCCC1)C(c1ccsc1)N(C(=O)Cc1cccs1)c1ccc(F)cc1 (configuration not stated)	14.3	.	.	.	.	.
COc1ccc(OCc2nc(N)nc(Nc3ccccc3OC)n2)cc1	1.4	-12.0	18.3	.	.	-2.8
COC(=O)c1ccc2nc(NC(=O)C3CCCCC3)sc2c1	.	-6.7	-60.4	9.9	26.8	.
Cc1ccc(S(=O)(=O)Nc2c3ccccc3nc(=O)n2-c2ccccc2)cc1	-15.0	.	.	58.9*	.	8.3
NS(=O)(=O)c1ccc(NC(=O)c2ccccc2Cl)cc1	.	-20.8	-11.1	0.3	.	-4.5
O=C1Nc2ccccc2N(C(=O)c2ccc3ccccc3c2)C1c1nc2ccccc2[nH]1 (configuration not stated)	.	-126.9	-20.3	120.9*	10.8	.
CCOC(=O)C(=Cc1cc(=O)c(OC)co1)C(=O)OCC	.	-246.3	22.4	-6.6	70.1*	.
COc1ccccc1NC(=O)N1CCCCN2[C@@H](CO)[C@@H](c3ccc(C#CC4CCCC4)cc3)[C@@H]2C1	-72.6	.	59.1	55.2*	71.1*	-29.8[16.7 µM]
Cc1nc(N)sc1-c1csc(N(C)c2ccc(O)cc2)n1	94.0*	.	.	-8.9	-64.4	2.1
CCC(C(=O)NC(C)(C)C)n1c(C(c2ccccc2)c2ccccc2)nc2ccccc21 (configuration not stated)	.	86.0*	3.8	-8.5	-9.8	.
CCCNC(=O)N1[C@@H](CO)[C@H](c2ccccc2)[C@@H]1CNC(C)=O	11.2	.	0.0	7.7	-3.3	-12.1[16.7 µM]
COc1ccc(CC(=O)OCC(=O)N2CCCc3ccccc32)cc1OC	.	-2.5	9.7	110.8*	-1.9	-3.2
